From PubChem
Many of the other results were omitted from the sample, so hits are more common in it than they were.
CBX7 inh: blocks human CBX7 binding to H3K27me3 peptide | O95931 | AlphaScreen His6-CBX7 / biotin-H3K27me3 peptide binding; hits give low values | normalised signal (fraction of DMSO) (test concentration not listed) | actives 1.1% (n = 66,000) | AID 1224903; in the data active means normalised signal below about 0.5
Target sequence (O95931 whole entry, looked up): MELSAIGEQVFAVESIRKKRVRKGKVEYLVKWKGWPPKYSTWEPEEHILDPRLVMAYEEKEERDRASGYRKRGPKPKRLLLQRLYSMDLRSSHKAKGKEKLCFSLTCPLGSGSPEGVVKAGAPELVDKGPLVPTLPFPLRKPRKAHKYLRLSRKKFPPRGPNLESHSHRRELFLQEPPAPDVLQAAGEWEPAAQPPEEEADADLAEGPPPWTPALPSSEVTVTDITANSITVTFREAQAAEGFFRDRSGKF
Numbers without * were called inactive; ! = not confirmed by another sample.

SMILES	CBX7 inh
CCC(C(=O)Nc1nnc(COc2cc(C)ccc2C)s1)c1ccccc1 (stereo unspecified)	1.07
O=C(NCCCn1ccnc1)c1cc(-c2ccco2)on1	0.424*
CCOC(=O)c1cnc2ccc(OCC)cc2c1Nc1ccc(F)c(Cl)c1	0.397*
O=C(CC(C(=O)N1CCc2ccccc21)n1ccnc1)NCCN1CCCCCC1 (stereo unspecified)	0.336*
CCN(CCCNC(=O)c1cc2c(-c3ccc(Cl)cc3)nn(C)c2s1)c1ccccc1	0.907
CCN(CCCNC(=O)Cc1cn(C)c2ccccc12)c1ccccc1	0.498*
Cc1cccc(-c2noc(-c3cc(-c4ccccc4)nc4ccccc34)n2)c1	1.3
Cc1ccccc1Cn1c(CNC(=O)Cc2ccccc2)nc2ccccc21	1.18
CC(=O)N1CCc2cc(S(=O)(=O)N(CC(=O)O)c3ccc(C)cc3)ccc21	1.25
COc1ccc(-c2c(C)nn3c(N4CC(C)CC(C)C4)cc(C)nc23)cc1OC (stereo unspecified)	1.05
O=C(O)c1ccc(Nc2nc(-c3ccncc3)cs2)cc1	0.912
CCc1nnc(NC(=O)c2ccc(S(=O)(=O)N3CC(C)CC(C)C3)cc2)o1 (stereo unspecified)	0.698
CCc1ccc(CNc2ccc3c(c2)ncn3C)cc1	0.532
COc1ccc(-c2nc(Cc3c(F)cccc3Cl)no2)c(OC)c1	0.831
O=C1CCCc2c1[nH]c1ccc(C3CCCCC3)cc21	0.884
c1ccc2c(-c3nc(-c4ccncc4)no3)cc(-c3ccncc3)nc2c1	1.06
COc1ccc(NC(=O)CCc2c(C)nc3nc(C)nn3c2C)cc1Cl	0.907
NS(=O)(=O)c1ccc(Nc2nnc(-c3ccc(O)cc3)c3ccccc23)cc1	0.851
CCCN1Cc2cccc(-c3nc(C)c(C(=O)OCC)o3)c2C1=O	1.06
CC1CCCN(S(=O)(=O)c2ccc(C(=O)Nc3nc(-c4ccccn4)cs3)cc2)C1 (stereo unspecified)	0.221*
CCN(CCCNC(=O)C1CC(=O)N(CCc2ccccc2)C1)c1cccc(C)c1 (stereo unspecified)	0.991
COC(=O)c1c[nH]n2c(NC3CCCCC3)c(-c3ccc(OCCC(C)C)c(OC)c3)nc12	0.369*
O=C(Nc1nc(-c2ccncc2)cs1)c1ccc(S(=O)(=O)N2CCCCC2)cc1	1.02
CCOc1ccc(CNc2sc3c(c2C(=O)Nc2cc(OC)ccc2OC)CCC3)cc1	0.954
Cc1ccc(-c2noc(CN3CCN(c4ccc(F)cc4)CC3)n2)cc1	0.99
SMILES	CBX7 inh
CCOC(=O)N1CCC(NC(=O)c2cccc3c2C(=O)N(c2ccc(OC)cc2)C3)CC1	0.474*
COc1ccc(NC(=O)c2c[nH]n3c(=O)cc(C4CCN(C(=O)OC(C)(C)C)CC4)nc23)cc1Cl	0.958
CCCCC(=O)Nc1c2c(nn1-c1cccc(Cl)c1)CSC2	0.971
O=C(CSc1nnnn1-c1ccc(Cl)cc1)Nc1ccccc1Cl	0.857
O=C(Nc1nnc(-c2cccs2)o1)c1ccc(S(=O)(=O)N2CCCC2)cc1	0.13*
COCc1nnc(NC(=O)c2ccc(S(=O)(=O)N3CCCCCC3)cc2)o1	0.0663*
CC(C)C(=O)Nc1cc(-c2nc3cc(C(C)C)ccc3o2)ccc1Cl	1.13
O=C(CCc1nc2ccccc2n(Cc2c(F)cccc2Cl)c1=O)NC1CCCCC1	0.995
c1ccc(C(c2ccccc2)N2CCN(CCCc3c[nH]c4ccccc34)CC2)cc1	0.501
O=C(NCc1cccnc1)[C@@H](c1ccccc1)N1Cc2ccccc2C1=O	1.01
COCc1nnc(NC(=O)c2ccc(S(=O)(=O)N3CC(C)CC(C)C3)cc2)o1 (stereo unspecified)	0.821
COc1ccc(-c2cc3nc(C)c(CCC(=O)Nc4cc(F)ccc4F)c(C)n3n2)c(OC)c1	0.99
Cc1ccc(Cn2c(SCc3ccccc3F)nc3ccncc32)cc1	0.992
CN(C)S(=O)(=O)c1ccc(C(=O)Nc2nnc(-c3cccs3)o2)cc1	0.216*
Clc1ccccc1-c1nc(NCc2ccccc2)nc2ccc(Br)cc12	1.51
CCOC(=O)c1ccc(NC(=O)CN2C(=O)CC(C)(C)Sc3ccccc32)cc1	0.958
CCC(=O)Nc1nc(C)c(-c2csc(Nc3cccc(C(=O)O)c3)n2)s1	0.974
COc1ccc(N2Cc3cccc(C(=O)NC4CCCCCC4)c3C2=O)cc1	1.03
NC(=O)c1ccc(-n2nnnc2SCC(=O)Nc2ccccc2)cc1	1.06
COc1cc(-c2nc(-c3ccccc3)c(-c3ccccc3)[nH]2)ccc1O	1.07
Cc1cccc(-c2nc(Nc3ccc(C)cc3Br)c3ccccc3n2)c1	1.28
COc1ccc(NC(=O)C(NS(=O)(=O)c2cccs2)C(C)C)c(OC)c1 (stereo unspecified)	0.951
COc1ccc(-c2cn(-c3ccc(F)cc3)c(=O)[nH]2)cc1OC	1.07
Cc1ccc(NC(=O)C(=O)NCCCn2ccnc2)cc1Cl	0.915
Cc1ccc(Nc2c(-c3ccccc3)nc3ccc(C)cn23)cc1	1.24
SMILES	CBX7 inh
Cc1cccc(NC(=O)C2CCN(S(=O)(=O)c3cnc[nH]3)CC2)c1	0.904
CCC(C)NC(=O)CCN1C(=O)COc2ccc(C)cc21 (stereo unspecified)	1.1
O=c1cc(Cc2nnc(SCc3ccccc3)n2-c2ccc(F)cc2)[nH]c(=O)[nH]1	1.01
COc1ccc(-c2csc(Nc3ccccc3OC)n2)cc1	0.93
c1ccc(CSc2nnc3c(n2)[nH]c2ccccc23)cc1	1.1
Cc1ccc(F)cc1NC(=O)c1sc2ncn(CC(=O)N3CCC(C)CC3)c(=O)c2c1C	0.881
O=C(NCCc1ccccc1)C1CCC(=O)N1Cc1ccc(F)cc1 (stereo unspecified)	1.06
Cc1cccc(Nc2nc(-c3ccc(Cl)cc3)cs2)c1	0.758
CCOC(=O)c1ccccc1Nc1cc(C)nc2nnnn12	0.906
CCOc1ccc(CNc2ccc3c(c2)ncn3CC)cc1	0.862
COc1cccc(CNC(=O)CCN2C(=O)C(C)Oc3ccc(C)cc32)c1 (stereo unspecified)	0.968
Cc1ccccc1NC(=O)c1cnc(Nc2nc3ccccc3o2)nc1C	0.167*
COc1ccccc1Nc1nc(-c2ccncc2)nc2ccccc12	0.329*
Cc1ccc(C)c(NC(=O)Cn2cnc3c(nnn3Cc3ccc(F)cc3)c2=O)c1	0.854
NC(=O)c1oc2ccccc2c1NC(=O)c1ccc(S(=O)(=O)N2CCCc3ccccc32)cc1	0.791
COc1ccccc1Nc1nc(-c2ccccc2)c(C)s1	0.988
Cc1ccc(CNc2ccc3c(c2)ncn3C)cc1	0.651
